Details in all cases: concentration: 1 μM, replicates: in singlicate; n = 1
Test [1] deals with DYRK1B.
Test [2] concerns DYRK2.
Test [3] concerns EGFR.
Test [4] concerns EIF2AK1.
The test system of test [5] is EPHA1.
Test [6] concerns EPHA2.
Test [7] concerns EPHA3.
Test [8] concerns EPHA4.
Test [9] concerns EPHA5.
Test [10] concerns EPHA6.
The test system of test [11] is EPHA7.
Test [12] has as its system EPHA8.
Test [13] relates to EPHB1.
In test [14] the test system is EPHB2.
Test [15] has as its system EPHB3.
Test [16] deals with EPHB4.
Test [17] has as its system EPHB6.
In test [18] the test system is ERBB2.
The subject of test [19] is ERBB3.
The test system of test [20] is ERBB4.

SMILES strings stand for the structures.
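Further: KINOMEscan kinase panel screen.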

Regarding `O=C(O)C(F)(F)F.O=C(O)C(F)(F)F.O=c1[nH]ccc2nc(N[C@@H]3CCCNC3)nc(Nc3ccc(S(=O)(=O)N4CCOCC4)cc3)c12` [GSK2177277], the “%Inh” value is 0% in [1]; 59% in [2]; 45% in test [3]; 21% in test [4]; 25% in [5]; 28% in test [6]. Besides, the “%Inh” value in test [7] amounted to 98.9%; in test [8], 57%; in test [9], 32%; in test [10] it was 62%; in test [11], 58%; in test [12], 39%. In addition, the “%Inh” value in test [13] came out at 31%; in test [14] it was 0%; in test [15], 15%; in test [16], 21%; in test [17], 30%; in test [18] it was 2%. For the same compound, the “%Inh” value in [19] turned out to be 45%; in test [20], 12%.
Consider `COC(=O)Nc1nc2ccc(Oc3ccc(NC(=O)Nc4cc(C(F)(F)F)ccc4F)cc3)cc2n1C.Cl` [GW692089], for which the “%Inh” value is recorded as 26% in test [1]; 0% in test [2]; 0% in test [3]; 0% in [4]; 36% in test [5]; 75% in test [6]. Also, the “%Inh” value in [7] is reported as 26%; in test [8] it was 65%; in test [9], 0%; in test [10] it was 84%; in [11] it was 72%; in [12] it was 91.5%. Besides, the “%Inh” value in [13] is on record as 35%; in test [14], 43%; in [15], 17%; in test [16], 48%; in [17], 67%; in test [18], 28%. Further, the “%Inh” value amounted to 29% in test [19] and 4% in test [20].
As for `O=C(Nc1n[nH]c2nc(-c3ccc(O)cc3)ccc12)C1CC1` [SB-710363], the “%Inh” value in test [1] was 65%; in [2] it was 97.2%; in test [3] it was 0%; in test [4], 0%; in test [5], 0%; in [6], 0%. Moreover, the “%Inh” value was found to be 16% in test [7]; 3% in test [8]; 0% in test [9]; 17% in test [10]; 0% in [11]; 0% in test [12]. Besides, the “%Inh” value in test [13] stood at 0%; in test [14] it was 16%; in test [15] it was 0%; in [16], 0%; in test [17], 38%; in test [18] it was 0%. Besides, the “%Inh” value came to 94.6% in [19] and 6% in test [20].
Turning to `COc1cccc(C(=O)Nc2cccc(Oc3ccc4nc(NC(=O)C5CC5)cn4n3)c2)c1`, the “%Inh” value in [1] is reported as 19%; in test [2], 9%; in test [3], 78%; in [4], 0%; in test [5], 42%; in test [6], 98.7%. The “%Inh” value in [7] stood at 62%; in test [8] it was 79%; in test [9], 57%; in test [10], 68%; in [11], 5%; in test [12], 98.4%. Besides, the “%Inh” value was found to be 87% in test [13]; 94.5% in test [14]; 0% in [15]; 85% in test [16]; 98.5% in test [17]; 4% in [18]. For the same compound, the results for the “%Inh” value in test [19] and in [20] were 10% and 6%, respectively.
For `O=C(Nc1n[nH]c2cc(-c3ccoc3)ccc12)C1CC1` [SB-738481], the “%Inh” value came to 23% in test [1]; 75% in test [2]; 6% in test [3]; 0% in test [4]; 13% in test [5]; 0% in test [6]. The “%Inh” value in [7] was 0%; in test [8], 5%; in test [9], 2%; in test [10], 9%; in [11] it was 0%; in [12], 31%. In addition, the “%Inh” value worked out at 0% in test [13]; 0% in [14]; 0% in test [15]; 5% in [16]; 10% in test [17]; 0% in test [18]. The “%Inh” value in test [19] and in [20] was 0% throughout.
With `O=C(Nc1ccccc1F)NC1CCN(c2ccnc(Nc3ccc(F)cc3)n2)CC1` [GSK1379800], the “%Inh” value was determined as 12% in [1]; 0% in test [2]; 47% in test [3]; 0% in test [4]; 0% in [5]; 0% in test [6]. The “%Inh” value in [7] is 0%; in [8], 5%; in test [9], 0%; in [10], 5%; in test [11], 0%; in test [12], 0%. Besides, the “%Inh” value in [13] is recorded as 17%; in test [14], 0%; in test [15], 11%; in test [16], 8%; in [17], 18%; in [18], 33%. Further, the “%Inh” value turned out to be 3% in [19] and 32% in test [20].
On to `Cn1cc(-c2ccc3c(c2)CCN3C(=O)Cc2cccc(Cl)c2)c2c(N)ncnc21` [GSK2606590], for which the “%Inh” value in test [1] is reported as 0%; in test [2] it was 5%; in test [3], 2%; in test [4] it was 89%; in [5], 11%; in test [6] it was 10%. For the same compound, the “%Inh” value stood at 0% in test [7]; 0% in [8]; 0% in test [9]; 17% in test [10]; 13% in [11]; 34% in test [12]. For the same compound, the “%Inh” value came to 15% in test [13]; 0% in [14]; 9% in [15]; 8% in test [16]; 86% in test [17]; 5% in [18]. Further, the “%Inh” value in test [19] and in [20] was 0% in each case.
On to `O=C(NC1CCN(c2ccnc(Nc3ccc(F)cc3)n2)C1)c1cc2ccccc2s1` (centres unmarked) [GSK1379716], for which the “%Inh” value in test [1] is 14%; in test [2] it was 0%; in test [3], 22%; in test [4], 0%; in test [5], 9%; in test [6], 17%. Also, the “%Inh” value was found to be 0% in test [7]; 16% in [8]; 2% in test [9]; 10% in test [10]; 7% in test [11]; 14% in test [12]. In addition, the “%Inh” value was 9% in test [13]; 18% in [14]; 17% in [15]; 15% in test [16]; 0% in test [17]; 42% in [18]. Besides, the “%Inh” value is reported as 22% in test [19] and 28% in test [20].
As to `Cn1cc(-c2ccc3c(c2)CCN3C(=O)Cc2cccc(F)c2)c2c(N)ncnc21` [GSK2603358], the “%Inh” value in test [1] came out at 1%; in test [2] it was 4%; in test [3] it was 35%; in test [4], 87%; in [5], 16%; in [6], 0%. In addition, the “%Inh” value worked out at 0% in test [7]; 7% in test [8]; 0% in [9]; 15% in test [10]; 7% in [11]; 11% in [12]. Also, the “%Inh” value is recorded as 0% in test [13]; 0% in [14]; 13% in test [15]; 16% in test [16]; 98.7% in test [17]; 40% in [18]. For the same compound, the “%Inh” value in test [19] turned out to be 0%; in test [20], 12%.
`C[C@@H](Oc1cc(-n2cnc3cc(-c4ccnc(NCCS(C)(=O)=O)c4)ccc32)sc1C(N)=O)c1ccccc1Cl` [GSK907232]: the “%Inh” value is listed as 0% in test [1]; 15% in test [2]; 35% in test [3]; 1% in [4]; 9% in test [5]; 16% in test [6]. For the same compound, the “%Inh” value in test [7] amounted to 0%; in test [8], 10%; in test [9], 0%; in test [10], 23%; in test [11] it was 6%; in test [12], 23%. Moreover, the “%Inh” value came out at 19% in [13]; 0% in test [14]; 10% in [15]; 3% in test [16]; 60% in test [17]; 0% in test [18]. The “%Inh” value in test [19] and in test [20] was 0% throughout.

Source of the values: publication PMC5540273 (PLoS ONE, 2017).
